Only some compounds are listed: those with a hit (about 1.7% of all), similar ones and a draw of the others.
TNFa cytotox: HUVEC cytotoxicity counter-screen, TNF alpha stimulated. HUVEC TNFalpha-stimulated, Hoechst cell count, imaging. 93,000 tested, 0.17% active. AID 848. cell count reduction, % at 2 µM;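 active = cell count reduction exceeding the screen mean by over 5 SD, scaled to untreated wells per plate, cut at about 78% in these data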;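 note: cells counted after 24 h of TNF alpha exposure following the 1 h pretreatment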
E-sel TNF inh: TNF alpha driven E-selectin expression inhibition | HUVEC TNFa-induced E-selectin immunofluorescence, high content | inhibition, % at 2 µM | 120,000 tested, 0.71% active | AID 1246;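 active = inhibition above the batch mean plus 3 SD, and confirmed as a hit on visual image review, cut at about 43% in these data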;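 note: 0% = TNF-stimulated DMSO wells and 100% = unstimulated control wells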
IL1B cytotox: HUVEC cytotoxicity counter-screen, IL-1B stimulated. HUVEC cell count loss, Hoechst imaging. cell count reduction, % at 2 µM. 94,000 tested, 0.41% active. AID 845;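 active = cell count reduction more than 3 SD above the screen-wide mean, cut at about 70% in these data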;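 note: normalized per plate to untreated control cells as the no-loss baseline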
NFkB transloc pot: enhances IL-1B driven NFkB nuclear translocation; HUVEC IL-1B NFkB p65 nuclear translocation imaging; activation, % at 2 µM; 94,000 tested, 0.3% active; AID 819;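 active = activation above 40%, about the mean plus 3 SD, also judged a hit on visual image review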;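 note: percent activation is computed from the nuclear over cytoplasmic p65 intensity ratio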
VCAM1 TNFa inh: reduces TNF alpha induced VCAM1 expression in HUVEC; HUVEC TNFa-induced VCAM-1 immunofluorescence, high-content imaging; inhibition, % at 2 µM; 95,000 tested, 0.48% active; AID 802;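 active = inhibition above the batch mean plus 3 SD, with images confirmed as a hit by eye, cut at about 37% in these data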;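 note: 0% = TNF-stimulated DMSO wells and 100% = unstimulated control wells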
NFkB transloc inh: blocks IL-1B driven NFkB nuclear translocation in HUVEC cells | inhibition, % at 2 µM | AID 796 | HUVEC IL-1B NFkB p65 nuclear translocation imaging | 94,000 tested, 0.43% active;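 active = inhibition above about 30% together with a positive call from visual inspection of the well image, limit read from the data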;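 note: nuclear over cytoplasmic p65 intensity ratio measured by imaging; 0% = IL-1B stimulated DMSO wells and 100% = unstimulated DMSO wells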
Numbers without * were called inactive; u = inconclusive; x = not tested or not shown.

SMILES	TNFa cytotox	E-sel TNF inh	IL1B cytotox	NFkB transloc pot	VCAM1 TNFa inh	NFkB transloc inh
Cc1cc(N2CCOCC2)ccc1/C=C\[N+](=O)[O-]	x	13	x	x	x	x
Fc1ccc(-c2n[nH]c(=S)n2/N=C/c2c[nH]c3ccccc23)cc1	x	61*	x	x	x	x
Cc1noc(C)c1CSc1nc2sc(C)c(C)c2c(=O)n1-c1ccccc1	10	-10	-2	-5	-6	5
O=c1cc(N2CCOCC2)cnn1-c1ccccc1	x	10	x	x	x	x
C=CCOc1c2ccc(C(=O)NCc3ccc(OC)cc3)cc2nn1C	-25	13	3	-5	-10	5
O=C(Nc1ccc2c(c1)oc1ccccc12)N1CCOCC1	4	3	71*	-17	-14	17
Cc1ccc(Cc2cnc(NC(=O)/C(C#N)=C/c3ccc(-c4ccccc4[N+](=O)[O-])o3)s2)cc1	-11	51*	5	-7	12	7
CC(OC(=O)c1ccco1)C(=O)NC1CCCCC1 (stereo unspecified)	7	86*	15	-3	-3	3
CCOC(=O)C1=C(CC)OC(N)=C(C#N)C1c1ccc(OC)c(C)c1OC (stereo unspecified)	x	37	x	x	x	x
CC(=O)c1cccc(NC(=O)NCc2cccnc2)c1	-19	100*	-61	7	-36	-8
Cc1ccc2c(C(=O)CN3CCN(C4CCCCC4)CC3)c(C)[nH]c2c1	-10	-1	92*	19	2	-19
O=C(c1cc(-c2ccncc2)nc2ccc(Br)cc12)N1CCN(c2ccccn2)CC1	x	-18	-39	8	100*	-8
O=C(Oc1ccccc1-c1nnco1)c1ccccc1	-14	-14	-17	4	8	-4
O=C1NCCCc2c1oc1cc(Br)c(O)c(Br)c21	x	97*	x	x	x	x
CN1C2C=C(N(CCc3c[nH]c4ccccc34)C(=O)c3ccc(Cl)cc3)CC1CC2 (stereo unspecified)	-21	-8	-11	-16	7	16
CCNC(=O)NC(=O)C(C)OC(=O)CNS(=O)(=O)c1c(Cl)cc(Br)cc1Cl (stereo unspecified)	x	17	x	x	x	x
CC(=O)Nc1ccc(S(=O)(=O)NCCc2ccc(F)cc2)cc1	-22	x	-2	-4	5	4
CC(=O)Nc1ccc(S(=O)(=O)NCCc2ccc(S(N)(=O)=O)cc2)cc1	-23	-6	-14	-30	-20	30*
COCCNC(=O)/C(C#N)=C/C(C)=C/c1ccccc1	x	-20	x	x	x	x
CC(C)(C)C1CCc2c(C(=O)NNC(=O)CCC(=O)O)csc2C1 (stereo unspecified)	x	11	x	x	x	x
CCS(=O)(=O)c1ccc2oc(Nc3ccc(C(C)C)cc3)nc2c1	-28	64*	-16	4	11	-4
C=C1C(=O)[C@@]23[C@H](O)C[C@@H]4C(C)(C)CC[C@H](O)[C@@]4(C)[C@@H]2CC[C@@H]1[C@H]3O	x	58*	x	x	x	x
O=C(CCNC(=O)c1ccccc1Cl)Nc1ccc(Cl)c(C(F)(F)F)c1	x	5	x	x	x	x
COc1ccc(C2=Nn3c(nnc3-c3ccc(OC)cc3)SC2)cc1	34	4	4	2	40*	-2
CCOc1ccc(N(CC(=O)Nc2cccc(Cl)c2)S(=O)(=O)c2c(C)noc2C)cc1	-10	x	-30	-9	-8	9
SMILES	TNFa cytotox	E-sel TNF inh	IL1B cytotox	NFkB transloc pot	VCAM1 TNFa inh	NFkB transloc inh
CCc1ccc(N2CC(C(=O)Nc3cccnc3)CC2=O)cc1 (stereo unspecified)	-9	63*	-87	5	3	-4
Cc1ccc(NC(=O)c2oc3c(c2C)C(=O)CC(C)(C)C3)cc1	-3	-28	-47	21	97*	-21
O=C(c1ccc2snnc2c1)N1CCCCC1	-13	-4	-39	2	-4	-2
O=C(CCSc1ccccc1)NC(=O)COC(=O)c1ccc(OC(F)F)cc1	x	14	x	x	x	x
C#CC(=O)N(c1ccc(OC)c(OC)c1)C(C(=O)NC1CCCC1)c1cccs1 (stereo unspecified)	1	51	8	-6	22	6
COc1ccc(OCC(=O)O/N=C(\N)Cc2cccs2)cc1	x	-21	x	x	x	x
N/C(Cc1cccc2ccccc12)=N\OC(=O)c1ccc2c(c1)OCO2	x	83*	x	x	x	x
O=C(NCc1ccco1)C(c1cccnc1)N(C(=O)Cn1nnc2ccccc21)c1ccc(F)cc1 (stereo unspecified)	-50	7	-36	6	-7	-6
CC(/C=N/NC(=O)c1n[nH]c2c1CCC2)=C\c1ccccc1	70	36	6	31	67*	-31
CCOc1ccc(CNC(=O)C2CCCN(S(C)(=O)=O)C2)cc1OC (stereo unspecified)	x	-13	-14	8	x	-8
CCC1=NNc2cccc3c(OC)ccc1c23	-32	-11	-85	40*	-15	-40
O=S(=O)(Nc1ccc(Cl)cc1)c1ccc(N2CCOCC2)c(NC(=S)NC2CC2)c1	x	6	x	x	x	x
CCOC(=O)c1c(C2COc3ccccc3O2)csc1NC(=O)c1ccco1 (stereo unspecified)	-19	12	-20	4	-1	-4
Cc1ccc(NC(=O)N2CCC(C(=O)NCCC3=CCCCC3)CC2)cc1	14	40*	21	-9	4	9
Clc1ccc(Nc2nc(-c3ccncc3)cs2)cc1	-12	6	1	24	35	-24
c1ccc(NC2=NCCCCS2)cc1	2	54*	-36	15	14	-15
COc1ccc2c(c1)[nH]c(=O)c1sc3ccccc3c12	-6	-60	x	x	3	x
COCCOC(=O)c1c(NC(=O)CN2CCOCC2)sc(C(N)=O)c1C	-8	72*	0	8	0	-8
CCc1c(O)cc2n(c1=O)-c1ccc(Cl)cc1C2(C)C	x	-24	-8	31	20	-31
CCOc1ccc(NC(=NCc2ccc3c(c2)OCO3)SC2CC(=O)N(c3ccc(C(=O)O)cc3)C2=O)cc1 (stereo unspecified)	x	0	x	x	x	x
CC(C)(C)OC(=O)N[C@@H](Cc1ccccc1)c1nnc(S(=O)(=O)Cc2ccccc2)o1	-14	18	-113	-38	8	38*
COCCNC(=O)CN(c1cc(Cl)ccc1OC)S(C)(=O)=O	4	-18	-10	21	3	-21
Cc1ccc(C(=O)Oc2cc(C)n(C)c(=O)c2)cc1	7	-66	-33	-12	-2	12
C=C(C)C1CCC(C)=C1COC(=O)Nc1ccccc1 (stereo unspecified)	-26	x	-15	-9	-4	9
Cc1ccc(S(=O)(=O)Nc2ccc(Br)cc2/C=N/n2cnnc2)cc1	-32	13	-22	2	3	-2
SMILES	TNFa cytotox	E-sel TNF inh	IL1B cytotox	NFkB transloc pot	VCAM1 TNFa inh	NFkB transloc inh
FC(F)(F)c1ccccc1C1C2=C(Nc3ncnn31)c1ccccc1CCC2 (stereo unspecified)	1	-18	-1	32	8	-32
Cc1ccc(S(=O)(=O)N2CCC(=O)N(C(COCc3ccc(Cl)cc3)Cc3ccccc3)CC2)cc1 (stereo unspecified)	x	-21	x	x	x	x
C#CC(=O)N(c1cccc(OC)c1)C(C(=O)NC1CCCC1)c1cccs1 (stereo unspecified)	22	99*	14	13	u	-13
O=C(NCc1cccs1)c1nc2c(nnn2Cc2ccccc2Cl)c(=O)[nH]1	-12	x	6	16	54*	-16
CCOC(=O)C1CCCN(Cc2ccccc2F)C1 (stereo unspecified)	x	75*	x	x	x	x
O=C1NC(=O)/C(=C\c2ccc(N3CCOCC3)o2)N1	x	-16	x	x	x	x
CCCCN(CCCC)S(=O)(=O)c1ccc(NC(=O)c2cccs2)cc1	2	85*	-7	-18	2	18
